The panel holds about 79,000 compounds, 15% with a hit somewhere; the sample as a whole holds those more often. Cut-off read from the data, not from the text of the source: active = growth inhibition above about 70%; inactive = the rest.
Experiments:
[1] = NCI Yeast Anticancer Drug Screen. Data for the rad50 strain (AID 155);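 note: 0% = growth of vehicle-only cultures of the same strain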; conditions: S. cerevisiae rad50 strain growth inhibition; at 50.0 µM; stronger effect = higher value
In short: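 Yeast carrying a defined DNA repair defect were exposed to test compounds, and growth was compared with vehicle-treated controls to give percent inhibition.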

[2] = NCI Yeast Anticancer Drug Screen. Data for the mec2-1 strain (AID 157); conditions: S. cerevisiae mec2-1 strain, at 50.0 µM, stronger effect = higher value
In short: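 Compounds were applied to mec2-1 yeast cells. Their growth was then compared with that of vehicle-treated cultures to give growth inhibition.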

[3] = NCI Yeast Anticancer Drug Screen. Data for the sgs1 mgt1 strain (AID 161);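 note: 0% = growth of cultures given vehicle only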; conditions: S. cerevisiae sgs1 mgt1 strain, at 50.0 µM, stronger effect = higher value
In short: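 This yeast growth screen uses a strain with defined DNA-repair lesions; compound-treated growth is compared with vehicle-treated growth.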

[4] = NCI Yeast Anticancer Drug Screen. Data for the cln2 rad14 strain (AID 165);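 note: 0% = growth equal to vehicle treated cultures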; conditions: S. cerevisiae cln2 rad14 strain, at 50.0 µM, stronger effect = higher value
In short: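 Strain: cln2 rad14 yeast, altered in cell cycle control and DNA damage repair. Read-out: growth inhibition vs vehicle.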

[5] = NCI Yeast Anticancer Drug Screen. Data for the bub3 strain (AID 167); conditions: S. cerevisiae bub3 mutant strain, at 50.0 µM, stronger effect = higher value
In short: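 Compounds were applied to a genetically altered yeast strain carrying a cell-cycle control defect. Growth inhibition was scored against vehicle-treated controls.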

[6] = NCI Yeast Anticancer Drug Screen. Data for the mlh1 rad18 strain (AID 175); conditions: S. cerevisiae mlh1 rad18 strain growth inhibition; at 50.0 µM; stronger effect = higher value
In short: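 A repair-deficient yeast strain is exposed to test compound, and growth is scored relative to vehicle-treated controls.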

Measured: growth inhibition

Brc1cc(Br)cc(-c2nnc(-c3ccc4ccccc4c3)o2)c1
inactive: [1] -3.5% | [2] -20.8% | [3] -2.45% | [4] 3.25% | [5] 3% | [6] 4.55%

O=S1(=O)CCNc2ccccc2O1
inactive: [1] -3.15% | [2] -6.4% | [3] -3.55% | [4] -15.2% | [5] 7.2% | [6] 3.15%

COc1ccccc1-c1cc(=O)c2cc(C)cnc2[nH]1
inactive: [1] 5.6% | [2] 5.5% | [3] -0.5% | [4] -30.9% | [5] 4.65% | [6] 13.9%

CC1=C(c2cc(C(=O)Nc3cccc(Cl)c3)nc(NC#N)n2)Sc2ccccc2N1
inactive: [1] 25.6% | [2] 0.9% | [3] -0.7% | [4] 16.4% | [5] 4.75% | [6] 33.5%

COC12NC(=O)NC(=O)C1(c1ccccc1)CC(C)O2 (stereo not given)
inactive: [1] -2.7% | [2] -2.15% | [3] 6.8% | [4] -7.7% | [5] -24.1% | [6] -6.6%

CC(=O)c1c(C)c([N+](=O)[O-])c(C)c([N+](=O)[O-])c1C
inactive: [1] 2.1% | [2] 11.9% | [3] -8.9% | [4] -94.8% | [5] 23.4% | [6] 7.3%

COc1ccc(S(=O)c2coc3ccccc3c2=O)cc1 (stereo not given)
inactive: [1] 32.4% | [2] -9.05% | [3] 28.1% | [4] 14.7% | [5] 28.1% | [6] 20.9%

CCOC(=O)Nc1cc(Nc2ccc(Cl)cc2)c2nc(-c3ccc(Cl)cc3)c(-c3ccc(Cl)cc3)nc2n1
inactive: [1] 44.7% | [2] -0.9% | [3] 36.1% | [4] 20.9% | [5] -0.75% | [6] 8.8%

O=C(O)c1c2ccccc2nc2ccccc12
inactive: [1] -17.6% | [2] -17.9% | [3] -17.9% | [4] -34.5% | [5] 15.2% | [6] 57%

O=C1COCC(=O)N1
inactive: [1] 7.35% | [2] -22% | [3] 8.85% | [4] -1.95% | [5] 0.05% | [6] -0.2%

O=C1OCc2c[n+]([O-])ccc21
inactive: [1] -17.4% | [2] -9.2% | [3] -6.85% | [4] -30.2% | [5] 0.65% | [6] 4.35%

NC(=O)/C=C/c1ccc([N+](=O)[O-])cc1
inactive: [1] 33% | [2] -6.85% | [3] -9% | [4] -74% | [5] 4.6% | [6] -3.4%

COc1ccc(C(CC(=O)O)c2ccc(OC)c(OC)c2)c(OC)c1 (stereo not given)
inactive: [1] 3.4% | [2] -1.25% | [3] -6.65% | [4] -59.9% | [5] -1.6% | [6] 5.15%

CN1CCN(CCCN2CC(=O)N3Cc4ccccc4CN3C(=O)C2)CC1
inactive: [1] -26.6% | [2] -1.35% | [3] -9.45% | [4] 1% | [5] 5.15% | [6] -3%

CCOC(=O)CC1(O)Oc2cc3c(cc2C(c2cc(OC)c(OC)c(OC)c2)C1C(=O)OCC)OCO3 (stereo not given)
inactive: [1] -0.75% | [2] -5.9% | [3] -21.6% | [4] -0.55% | [5] -1.45% | [6] 10.2%

Nc1[nH]c(=O)ncc1[N+](=O)[O-]
inactive: [1] 2.5% | [2] -4.1% | [3] 5.9% | [4] -25.4% | [5] -16.2% | [6] -0.65%

CCC[C@H](C)[C@H]1NC(=O)[C@@H](NC(=O)[C@@H](CC(C)C)N(C)C(=O)C2CCCN2C(=O)[C@H](C)O)[C@@H](C)OC(=O)[C@H](CC(C)C)N(C)C(=O)[C@@H]2CCCN2C(=O)[C@H](CC(C)C)NC(=O)[C@@H](C)C(=O)[C@H](C(C)C)OC(=O)C[C@@H]1O (stereo not given in full)
inactive: [1] 21.2% | [2] 9.35% | [3] -5.9% | [4] 26.3% | [5] -20.9% | [6] -54%

N#CCCN(CCC#N)c1ccc(C=Nc2ccc(F)cc2)cc1
inactive: [1] 20% | [2] 9.65% | [3] 11.9% | [4] 15.8% | [5] 18.5% | [6] 45.2%

Cc1ncc(CO)c(Cc2ccc(N(C)C)cc2)c1O
inactive: [1] 3.15% | [2] -2.25% | [3] -5.9% | [4] -2.25% | [5] -58.8% | [6] 1.8%

Cc1cccc(C)c1NC(=O)C(=O)CC(=O)c1sc(Nc2c(C)cccc2C)nc1C
inactive: [1] 12.1% | [2] -10.9% | [3] 26.2% | [4] -22.9% | [5] 16.6% | [6] 16.9%

— PubChem BioAssay (NCI)
